Several values for one entry are separate records, joined by “and”; a condition that tells them apart may be missing. Equal entries are not always repeated. Records with an inconclusive call do not appear. Activity calls are given as the source filed them. Unless noted, calls follow the shape of the full dose curve.
% is scaled to controls: 0 for no effect and ±100 for the full control effect.

The nature of one experiment: qHTS assay to identify small molecule agonists of the hypoxia (HIF-1) signaling pathway - cell viability counter screen (AID 1224844). Also: nearly all actives have a fitted effect of over 50% in size. Also: potency is read from the fitted curve at half-maximal effect. Conditions: HRE-bla ME-180 viability, CellTiter-Glo luminescence, 17 h; series mostly up to 76.8 µM; activity change, negative = cytotoxicity: at the top concentration. In short, it runs like this: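 HRE-bla ME-180; 0.5% dFBS; cpd 17 h, 37C, 5% CO2; CellTiter-Glo lum., 30 min RT, post-FRET read, same wells.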
(Quantitative high-throughput screening tests each substance at several concentrations.)
Take `ClC1=C(Cl)[C@]2(Cl)[C@H]3[C@H]([C@@H]4C=C[C@H]3C4)[C@@]1(Cl)C2(Cl)Cl`: the Potency is 43.6 µM (active).

In the case of `O=C(N[C@@H]1N=C(c2ccccc2F)c2cccc3c2N(CC3)C1=O)c1cc2ccccc2[nH]1`, the “activity change, negative = cytotoxicity” value was -23.3% [at 35.3 µM] (inactive).

As to `CN(C)C(=S)SSC(=S)N(C)C`, the Potency was 171 nM (active) and 347 nM (active).

A further experiment in a line: qHTS assay to identify small molecule agonists of H2AX (AID 1224845; active = well fitted activation curve with a large enough effect in the signal ratio in the repeat runs, not every such curve was filed as active; the % refers to the signal ratio). Particulars: CHO-K1 phospho-H2AX Ser139 HTRF, 3 h; series mostly up to 154 µM; activation (H2AX phosphorylation): at the top concentration. A digest of the protocol: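 Phospho-H2AX Ser139 measured by HTRF (ex 320 nm; em 665 and 620 nm) after 24 hr antibody incubation. Compounds, 15 concentrations, 0.76% DMSO, were applied to CHO-K1 cells for 3hr at 37C before lysis.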
In the case of `COP(=S)(OC)Oc1nc(Cl)c(Cl)cc1Cl`, the “activation (H2AX phosphorylation)” value was -1.1% (inactive).

`[O-][Cl+3]([O-])([O-])O`: the “activation (H2AX phosphorylation)” value was 0.219% (inactive).

Take `O=Cc1ccccc1`: the “activation (H2AX phosphorylation)” value is 1.83% (inactive).

Regarding `Nc1cc(Cl)ccc1Cl`, the “activation (H2AX phosphorylation)” value was 0.666% (inactive).

Regarding `BrCC(Br)(Br)Br`, the “activation (H2AX phosphorylation)” value is 5.98% (inactive).

Turning to `CCC(OC(C)=O)C(CC(C)NC)(c1ccccc1)c1ccccc1` (stereo not drawn), the “activation (H2AX phosphorylation)” value is 2.24% (inactive).

As for `CSC(C)(C)/C=N/O`, the “activation (H2AX phosphorylation)” value was -2.32% (inactive).

As for `NC(=O)C(Cl)Cl`, the “activation (H2AX phosphorylation)” value was -0.29% (inactive).

As to `CN(C)CCc1c[nH]c2ccccc12`, the “activation (H2AX phosphorylation)” value was 0.108% (inactive).

Take `CCCCn1cc[n+](C)c1` (tested in a mixture with another compound): the “activation (H2AX phosphorylation)” value is -3.09% (inactive).

For the compound `CCN(CC)CCN1C(=O)CN=C(c2ccccc2F)c2cc(Cl)ccc21`, the “activation (H2AX phosphorylation)” value is -2.93% [at 70.9 µM] (inactive).

Consider `Nc1ccccc1-c1ccccc1`, for which the “activation (H2AX phosphorylation)” value was -2.69% (inactive).

In the case of `Nc1nc(N)nc(Cl)n1`, the “activation (H2AX phosphorylation)” value was -1.01% (inactive).

As for `Oc1cccc(Cl)c1Cl`, the “activation (H2AX phosphorylation)” value is 10% (inactive).

As to `CCCCCON=O`, the “activation (H2AX phosphorylation)” value was -3.5% (inactive).

As for `COc1ccc2[nH]cc(CCN(C(C)C)C(C)C)c2c1`, the “activation (H2AX phosphorylation)” value was -1.01% (inactive).

For the compound `Cc1ccn2nc(S(=O)(=O)Nc3c(F)cccc3F)nc2n1`, the “activation (H2AX phosphorylation)” value was -0.987% (inactive).

For the compound `COC(=O)C(C)N(C(=O)c1ccco1)c1c(C)cccc1C` (stereo not drawn), the “activation (H2AX phosphorylation)” value is -2.45% (inactive).

Regarding `CN1CCc2cc(Cl)c(O)cc2[C@H]2c3ccccc3CC[C@@H]21`, the “activation (H2AX phosphorylation)” value was -1.42% [at 70.9 µM] (inactive).

Regarding `N#CSCc1ccccc1`, the “activation (H2AX phosphorylation)” value was 0.8% (inactive).

A short description of a further experiment: qHTS assay to identify small molecule agonists of the hypoxia (HIF-1) signaling pathway (AID 1224846; active = well fitted activation curve with a large enough effect in the signal ratio in the repeat runs, not every such curve was filed as active; the % refers to the signal ratio). Particulars: HRE-bla ME-180 cells, beta-lactamase ratio, 17 h; series mostly up to 76.8 µM; activation: at the top concentration. A digest of the protocol: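 Reporter induction in HRE-bla ME-180 cells is taken as agonism: cells sit 5 hrs after plating, receive compounds or DMSO only, incubate 17 hrs at 37C under 5% CO2, and are loaded with CCF4-AM for beta-lactamase FRET measurement.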
`COP(=S)(OC)Oc1nc(Cl)c(Cl)cc1Cl`: the “activation” value is 0% (inactive).

For `[O-][Cl+3]([O-])([O-])O`, the “activation” value was -0.199% (inactive).

Regarding `O=Cc1ccccc1`, the “activation” value was 1.07% (inactive).

Take `Nc1cc(Cl)ccc1Cl`: the “activation” value was -0.65% (inactive).

Regarding `BrCC(Br)(Br)Br`, the “activation” value was 6.58% (inactive).

`CCC(OC(C)=O)C(CC(C)NC)(c1ccccc1)c1ccccc1` (stereo not drawn): the “activation” value was 7.1% (inactive).

Regarding `CSC(C)(C)/C=N/O`, the “activation” value is -0.0221% (inactive).

`NC(=O)C(Cl)Cl`: the “activation” value was -0.914% (inactive).

For the compound `CN(C)CCc1c[nH]c2ccccc12`, the “activation” value was -1.55% (inactive).

`CCCCn1cc[n+](C)c1` (tested in a mixture with another compound): the “activation” value is 0.0299% (inactive).

`CCN(CC)CCN1C(=O)CN=C(c2ccccc2F)c2cc(Cl)ccc21`: the “activation” value was 0.44% [at 35.5 µM] (inactive).

Take `Nc1ccccc1-c1ccccc1`: the “activation” value was -0.059% (inactive).

`Nc1nc(N)nc(Cl)n1`: the “activation” value is 0.746% (inactive).

Take `Oc1cccc(Cl)c1Cl`: the “activation” value is 0.303% (inactive).

`CCCCCON=O`: the “activation” value is -0.355% (inactive).

Take `COc1ccc2[nH]cc(CCN(C(C)C)C(C)C)c2c1`: the “activation” value was 0.594% (inactive).

For `Cc1ccn2nc(S(=O)(=O)Nc3c(F)cccc3F)nc2n1`, the “activation” value was 0.0662% (inactive).

Turning to `COC(=O)C(C)N(C(=O)c1ccco1)c1c(C)cccc1C` (stereo not drawn), the “activation” value was 2.72% (inactive).

Take `CN1CCc2cc(Cl)c(O)cc2[C@H]2c3ccccc3CC[C@@H]21`: the “activation” value was 2.72% [at 35.5 µM] (inactive).

Turning to `N#CSCc1ccccc1`, the “activation” value is -0.579% (inactive).

A further experiment is described as follows: qHTS assay to identify small molecule agonists of H2AX - cell viability counter screen (AID 1224847). Also: nearly all actives have a fitted effect of over 30% in size. Also: potency is read from the fitted curve at half-maximal effect. As to activity change, negative = cytotoxicity: top concentration of the series differs between compounds. Particulars: CHO-K1 viability, CellTiter-Glo luminescence, 3 h; series mostly up to 154 µM; activity change, negative = cytotoxicity: at the top concentration. In short, it runs like this: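 We seed wild-type CHO-K1 cells overnight, treat them for 3 hr at 37C with compounds in 15-concentration series, and quantify remaining viability by CellTiter-Glo luminescence.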
For `COP(=S)(OC)Oc1nc(Cl)c(Cl)cc1Cl`, the “activity change, negative = cytotoxicity” value was -7.59% (inactive).

For `[O-][Cl+3]([O-])([O-])O`, the “activity change, negative = cytotoxicity” value was 0.535% (inactive).

Turning to `O=Cc1ccccc1`, the “activity change, negative = cytotoxicity” value was -2.14% (inactive).

Take `CC[C@H](C)[C@H]1O[C@]2(C=C[C@@H]1C)C[C@@H]1C[C@@H](C/C=C(\C)[C@@H](O[C@H]3C[C@H](OC)[C@@H](O[C@H]4C[C@H](OC)[C@@H](NC)[C@H](C)O4)[C@H](C)O3)[C@@H](C)/C=C/C=C3\CO[C@@H]4[C@H](O)C(C)=C[C@@H](C(=O)O1)[C@]34O)O2`: the Potency is 16 µM (active).

`Nc1cc(Cl)ccc1Cl`: the “activity change, negative = cytotoxicity” value is 0.193% (inactive).

Turning to `C1=CCC=C1`, the “activity change, negative = cytotoxicity” value is -3.72% (inactive).

On to `BrCC(Br)(Br)Br`, for which the “activity change, negative = cytotoxicity” value was 0.616% (inactive).

`CCC(OC(C)=O)C(CC(C)NC)(c1ccccc1)c1ccccc1` (stereo not drawn): the Potency was 128 µM (active).

For `O=C1C2(Cl)C3(Cl)C4(Cl)C(Cl)(Cl)C5(Cl)C3(Cl)C1(Cl)C5(Cl)C24Cl` (stereo not drawn), the Potency is 49.6 µM (active) and 96.5 µM (active).

For `O=C1C(Cl)=C(Cl)C(=O)C(Cl)=C1Cl`, the Potency result is “inactive”.

With `CSC(C)(C)/C=N/O`, the “activity change, negative = cytotoxicity” value was 1.97% (inactive).

On to `NC(=O)C(Cl)Cl`, for which the “activity change, negative = cytotoxicity” value is -1.44% (inactive).

With `CN(C)CCc1c[nH]c2ccccc12`, the “activity change, negative = cytotoxicity” value was -1.03% (inactive).

With `CCCCn1cc[n+](C)c1` (tested in a mixture with another compound), the “activity change, negative = cytotoxicity” value is -1.46% (inactive).

In the case of `CCC(C)c1cccc(C(C)CC)c1O` (stereo not drawn), the Potency is 35.7 µM (active).

For the compound `Fc1ccc(C(OCCN2CCN(CCCc3ccccc3)CC2)c2ccc(F)cc2)cc1`, the Potency was 55.2 µM (active).

Regarding `CCN(CC)CCN1C(=O)CN=C(c2ccccc2F)c2cc(Cl)ccc21`, the “activity change, negative = cytotoxicity” value is -0.364% [at 70.9 µM] (inactive).

Consider `Nc1ccccc1-c1ccccc1`, for which the “activity change, negative = cytotoxicity” value is -6.54% (inactive).

Turning to `O=[N+]([O-])c1cc(C(F)(F)F)c(Cl)c([N+](=O)[O-])c1Nc1ncc(C(F)(F)F)cc1Cl`, the Potency was 50.5 µM (active).

For the compound `CCCCn1cc[n+](C)c1.[Cl][Fe-]([Cl])([Cl])[Cl]`, the “activity change, negative = cytotoxicity” value was -0.849% (inactive).

For `S=C=NCCc1ccccc1`, the “activity change, negative = cytotoxicity” value was 11.1% (inactive).

`Nc1nc(N)nc(Cl)n1`: the “activity change, negative = cytotoxicity” value is 10.2% (inactive).

As for `Oc1cccc(Cl)c1Cl`, the “activity change, negative = cytotoxicity” value is -11.3% (inactive).

`CCCCCON=O`: the “activity change, negative = cytotoxicity” value was -2.08% (inactive).

`CC(=O)C(Cl)C(=O)N(C)C` (stereo not drawn): the “activity change, negative = cytotoxicity” value was 14.5% (inactive).

As for `COc1ccc2[nH]cc(CCN(C(C)C)C(C)C)c2c1`, the “activity change, negative = cytotoxicity” value is -7.38% (inactive).

Turning to `Cc1ccn2nc(S(=O)(=O)Nc3c(F)cccc3F)nc2n1`, the “activity change, negative = cytotoxicity” value is 1.47% (inactive).

In the case of `COC(=O)C(C)N(C(=O)c1ccco1)c1c(C)cccc1C` (stereo not drawn), the “activity change, negative = cytotoxicity” value is -4.11% (inactive).

Consider `CN1CCc2cc(Cl)c(O)cc2[C@H]2c3ccccc3CC[C@@H]21`, for which the “activity change, negative = cytotoxicity” value is -8.71% [at 70.9 µM] (inactive).

As for `[C-]1=CC=CC1.[Cl][Zr+2][Cl].c1cc[cH-]c1`, the “activity change, negative = cytotoxicity” value was -0.865% (inactive).

`O=c1c2ccccc2c(=O)c2c1cc(Cl)c1[nH]c3c([nH]c12)c(Cl)cc1c(=O)c2ccccc2c(=O)c13`: the “activity change, negative = cytotoxicity” value is 10.7% (inactive).

On to `N#CSCc1ccccc1`, for which the “activity change, negative = cytotoxicity” value was -2.34% (inactive).

Regarding `ClC1=C(Cl)[C@]2(Cl)[C@H]3[C@H]([C@@H]4C=C[C@H]3C4)[C@@]1(Cl)C2(Cl)Cl`, the Potency is 89.8 µM (active).

Take `O=C(N[C@@H]1N=C(c2ccccc2F)c2cccc3c2N(CC3)C1=O)c1cc2ccccc2[nH]1`: the “activity change, negative = cytotoxicity” value is 10% [at 70.9 µM] (inactive).

`CN(C)C(=S)SSC(=S)N(C)C`: the Potency is 49.8 µM (active) and 89.8 µM (active) and 49.2 µM (active).

For the origin of these results see PubChem BioAssay (Tox21).
